# Assay outcomes from PubChem BioAssay.
# Hits are enriched below; roughly 1.6% of the tested compounds scored in any of these assays.
# KCNQ2 block: inhibitors of rat KCNQ2 potassium channel; CHO-K1 KCNQ2, FluxOR thallium flux, 20 min; active compounds read low; 310,000 tested, 1.1% active; O88943; B-score at 10 µM;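 active = fluorescence ratio B-score at most minus 3 library SDs, with starting brightness B-score within 2 library SDs, cut at about -5.5 in these data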
# Target sequence (O88943 whole entry, looked up): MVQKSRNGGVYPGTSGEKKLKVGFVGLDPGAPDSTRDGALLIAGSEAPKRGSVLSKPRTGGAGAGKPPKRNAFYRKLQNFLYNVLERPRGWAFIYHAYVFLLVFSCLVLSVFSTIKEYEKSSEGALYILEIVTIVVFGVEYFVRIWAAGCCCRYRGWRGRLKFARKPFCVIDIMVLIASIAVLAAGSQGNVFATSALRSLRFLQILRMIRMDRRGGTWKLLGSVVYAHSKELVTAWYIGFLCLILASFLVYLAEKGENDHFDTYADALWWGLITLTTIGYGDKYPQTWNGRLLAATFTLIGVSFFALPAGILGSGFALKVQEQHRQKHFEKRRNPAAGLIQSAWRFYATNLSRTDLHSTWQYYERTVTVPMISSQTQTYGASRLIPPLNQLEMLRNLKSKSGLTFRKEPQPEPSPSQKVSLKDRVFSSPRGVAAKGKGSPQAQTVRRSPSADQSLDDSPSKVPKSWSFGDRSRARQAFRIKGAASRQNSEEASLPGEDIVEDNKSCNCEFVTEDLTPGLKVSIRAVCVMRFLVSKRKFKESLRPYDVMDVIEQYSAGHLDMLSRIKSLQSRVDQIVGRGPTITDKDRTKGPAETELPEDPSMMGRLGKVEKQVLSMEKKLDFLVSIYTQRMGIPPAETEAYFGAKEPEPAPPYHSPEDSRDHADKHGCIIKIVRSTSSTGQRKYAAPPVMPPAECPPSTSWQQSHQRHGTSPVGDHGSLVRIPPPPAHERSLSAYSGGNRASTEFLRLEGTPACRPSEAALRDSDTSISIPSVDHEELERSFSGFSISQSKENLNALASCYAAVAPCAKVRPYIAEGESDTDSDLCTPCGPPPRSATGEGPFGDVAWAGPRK
# KCNQ2 pot: enhances the rat KCNQ2 potassium channel; O88943; CHO-K1 KCNQ2, FluxOR thallium flux fluorescence; active compounds read high; B-score at 10 µM; 310,000 tested, 0.54% active; AID 2239;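 active = fluorescence ratio B-score at least 3 SD of library B-scores, with initial fluorescence B-score within 3 of them, cut at about 5.3 in these data; same plate scores as AID 2156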;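 note: B-score of peak minus minimum over baseline fluorescence ratio after K+ and Tl+ stimulus; positive B-score means potentiation of KCNQ2 with more thallium influx and brighter signal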
# Kir21 confirm: confirmation of mouse Kir2.1 potassium channel inhibitors. shares compounds with KCNQ2 pot. Kir2.1-expressing cells, FluxOR thallium flux fluorescence; active compounds read low. Tl flux remaining, % of negative control (active compounds read low), % at 10 µM. 2,300 tested, 41% active;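 active = Primary-screen hit whose thallium flux fell at least 3 control SD below untreated wells in both duplicates, with normal baseline fluorescence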
# HEK293 ctr: counter-screen for Kir2.1 inhibitors: effect in parental HEK293 cells. shares compounds with KCNQ2 pot. FluxOR thallium flux fluorescence; 0% = unstimulated blank wells. FluxOR signal as % of negative control (100 = no effect), % at 10 µM. 2,300 tested, 19% active;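 active = dye signal at least 3 control SD above or below untreated wells in both duplicates, raw fluorescence within 3, either direction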;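 note: percent is based on the flux ratio of peak minus minimum fluorescence over baseline F0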
# CHO-K1 Tl ctr: parental CHO-K1 activity in KCNQ2 potentiator counter-screen; parental CHO-K1 cells, FluxOR thallium flux fluorescence; zero = vehicle mean+3SD, 100% = vehicle-minus-blank window; activity increase over 3SD of controls, % at 10 µM; AID 2282; shares compounds with KCNQ2 pot; 1,200 tested, 43% active;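 active = signal rise of at least 3 SD above the untreated control mean, in both duplicate wells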;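 note: counter screen of KCNQ2 potentiator hits so any rise reflects channel-independent effects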
# KCNQ1 pot spec: selectivity of KCNQ2 potentiators: effect on human KCNQ1; 1,200 tested, 28% active; activation over 3SD threshold, % at 10 µM; CHO KCNQ1 stable, FluxOR thallium flux fluorescence; beyond 3SD, as % of vehicle-control signal; AID 2283; shares compounds with KCNQ2 pot;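 active = fluorescence ratio rise of at least 3 SD of vehicle wells above their mean, in both replicate wells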
# KCNQ2 pot conf: confirmation of rat KCNQ2 potassium channel potentiators; shares compounds with KCNQ2 pot; CHO-KCNQ2 cells, FluxOR thallium flux fluorescence; potentiation, less the hit threshold, % at 10 µM; 1,200 tested, 68% active;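 active = fluorescence ratio rising 3 SD or more over the vehicle control mean in both replicates, plus primary screen hit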;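 note: peak minus minimum thallium fluorescence divided by baseline after K/Tl stimulus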
# Kir2-1 sel: mouse Kir2.1 off-target activity of KCNQ2 potentiators | shares compounds with KCNQ2 pot | HEK293 Kir2.1, FluxOR thallium flux fluorescence | activity over 3SD threshold, % at 10 µM | 1,200 tested, 2% active | AID 2345;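 active = fluorescence ratio rise of at least 3 SD above the vehicle-control mean, seen in both replicates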
# KCNQ2 W236L MoA: potentiates the retigabine-insensitive rat KCNQ2 W236L mutant channel. shares compounds with KCNQ2 pot. CHO KCNQ2-W236L, automated patch clamp current. current increase over 3SD of negative controls (%), active compounds read high, % at 25 µM. 940 tested, 10% active;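 active = current increase at least 3 SD of the untreated controls above them in both duplicate recordings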
# Numbers stand for hits; 0 = inactive; - = no result shown; + = active, no number.
SMILES,KCNQ2 block,KCNQ2 pot,Kir21 confirm,HEK293 ctr,others
CCN(CC)CCn1c(=N)n(CC(O)COc2cccc(C)c2)c2ccccc21 (centres undefined),0,-,56.0%,0,
CC1CCCCC1NC(=S)NC(=O)c1cccs1 (centres undefined),0,8.4,0,188%,CHO-K1 Tl ctr=44;KCNQ1 pot spec=23;KCNQ2 pot conf=15;Kir2-1 sel=0;KCNQ2 W236L MoA=0
Cc1ccccc1C(=O)NC(CC(C)C)C(=O)Nc1ccc(F)c([N+](=O)[O-])c1 (centres undefined),0,-,-,-,
C/C=C/c1ccc(OCCCCN(C)Cc2ccccc2)c(OC)c1,0,-,22%,0,
COc1cccc(N2CCN(C(=O)c3cc4ccc(OC)cc4[nH]3)CC2)c1,0,0,-,-,
CCOC(=O)c1ccc(CC(=O)c2ccc(O)cc2O)o1,0,-,-,-,
CC(=O)CSc1ncnc2sc3c(c12)CCC(C)C3 (centres undefined),0,15.1,0,455.0%,CHO-K1 Tl ctr=1.6;KCNQ1 pot spec=0;KCNQ2 pot conf=93.3;Kir2-1 sel=0;KCNQ2 W236L MoA=0
O=C(O)c1cc(-c2ccccc2)nn1CC1CC(c2cccnc2)=NO1 (centres undefined),0,0,-,-,
S=c1nc(C2CC2)[nH]c2ccccc12,0,16,0,341%,CHO-K1 Tl ctr=17;KCNQ1 pot spec=0;KCNQ2 pot conf=46;Kir2-1 sel=0;KCNQ2 W236L MoA=0
CC1CC[C@@]2(OC1)O[C@H]1CC3[C@@H]4C[C@@H](O)[C@@]5(O)C[C@@H](O)[C@H](O)C[C@]5(C)[C@H]4CC[C@]3(C)[C@H]1[C@@H]2C (some centres undefined),0,-,-,-,
CN(C)c1ccc(CNCCC(Cc2ccccc2)c2ccco2)cc1 (centres undefined),0,-,-,-,
COc1ccc(C(=O)N2CCN(S(=O)(=O)c3ccc(F)cc3)CC2)cc1OC,0,-,-,-,
N/C(=N\OC(=O)c1cccc(F)c1)c1ccccn1,0,0,-,-,
Cc1ccccc1C(=O)NNC(=S)NC(=O)c1ccc(Cl)cc1Cl,0,0,-,-,
CCCN1CC=C2C(C#N)=C(N)C(C#N)(C#N)C(c3cccc(OC)c3OC)C2C1 (centres undefined),0,-,-,-,
CCc1ccc(N2C(=O)CN(CC(=O)OC)C2=S)cc1,0,0,-,-,
Cc1cccc2c(C(=O)O)cc(-c3cccnc3)nc12,0,0,-,-,
Nc1nonc1-n1nnc(C(=O)N/N=C/c2ccc(OCc3ccccc3F)cc2)c1CN1CCCCC1,0,0,-,-,
CCOC(=O)C1CCN(C(c2cc(OC)c(OC)c(OC)c2)c2sc3nc(C)nn3c2O)CC1 (centres undefined),0,-,-,-,
O=C(CN1C(=O)c2ccccc2C1=O)Nc1ccc(Cl)cn1,0,0,-,-,
Cc1ccc(S(=O)(=O)C2(C(=O)Nc3ccc(C(C)C)cc3)CC2)cc1,0,-,-,-,
Cc1cc2[nH]c3c(c[n+](C)c4ccccc34)c2cc1C,0,-,0,0,
c1cncc(C(c2nnnn2C2CCCC2)N2CCN(Cc3ccc4c(c3)OCO4)CC2)c1 (centres undefined),0,0,-,-,
OC(COc1ccc(Cl)cc1)CN1CCC(Cc2ccccc2)CC1 (centres undefined),0,-,-,-,
COC(=O)n1c(=S)oc2cc(Cl)ccc21,0,8.4,0,0,CHO-K1 Tl ctr=28;KCNQ1 pot spec=0;KCNQ2 pot conf=0;Kir2-1 sel=0;KCNQ2 W236L MoA=0
SMILES,KCNQ2 block,KCNQ2 pot,Kir21 confirm,HEK293 ctr,others
COCCCNC(=O)c1c(N)n(-c2ccc3c(c2)OCO3)c2nc3ccccc3nc12,0,-,-,-,
COc1ccc(-c2cc(C(=O)N3CCCCC3)c3ccccc3n2)cc1,0,-,-,-,
CC(C(=O)N1CCCCC1)n1ncn2cccc2c1=O (centres undefined),0,0,-,-,
COc1cc(CNCCO)cc(Cl)c1OCc1ccccc1Cl,0,-,-,-,
Nc1nc2c(Cl)cc(Cl)cc2s1,0,0,-,-,
CCCCN1C(=O)C(O)=C(C(C)=O)C1c1ccccc1[N+](=O)[O-] (centres undefined),0,-,-,-,
S=c1[nH]nc(-c2ccn[nH]2)n1-c1ccccc1Cl,0,-,-,-,
CC(C)CN(CCOc1cccc(N2C(=O)C3=C(CCCC3)C2=O)c1)CC(C)C,0,-,-,-,
CCN(CC)CCCCN1c2ccccc2Sc2ccccc21,0,-,44%,0,
O=C(COC(=O)C1CCN(c2ccc(C(F)(F)F)cn2)CC1)c1ccc(F)cc1,0,-,-,-,
O=C(CC(=O)c1cc(Cl)ccc1O)c1ccccc1,0,5.3,0,130%,CHO-K1 Tl ctr=0;KCNQ1 pot spec=0;KCNQ2 pot conf=0;Kir2-1 sel=0;KCNQ2 W236L MoA=0
O=C(NCC1CCCO1)C1CC(=O)N(c2ccccc2)C1 (centres undefined),0,-,-,-,
COc1ccc(CCNC2CCc3ccccc3C2)cc1 (centres undefined),0,0,40.0%,0,
O=C(Nc1cc(Cl)ccc1N1CCCCC1)c1cccs1,0,-,-,-,
CCOC(=O)c1c(NC(=O)CN2CCN(C(=O)c3ccco3)CC2)sc2c1CCCC2,0,0,0,0,
Cn1c(=O)c2[nH]c(-c3ccccc3Cl)c(O)c2n(C)c1=O,0,-,-,-,
COc1ccc(CCNC(=O)CSc2nc3ccccc3o2)cc1OC,0,-,-,-,
Cc1ccc(O)c(C(=O)CC(=O)c2ccc(Cl)cc2)c1,0,6.2,0,0,CHO-K1 Tl ctr=0;KCNQ1 pot spec=0;KCNQ2 pot conf=0;Kir2-1 sel=0
COc1ccccc1CNC(=O)CCN1C(=O)COc2ccccc21,0,-,-,-,
O=C(O)CCNC(=O)/C(=C\c1ccco1)NC(=O)c1ccco1,0,-,-,-,
Cc1cccc(/C=N/NC(=O)Cc2ccc(Cl)cc2)c1O,0,7.2,0,69%,CHO-K1 Tl ctr=0;KCNQ1 pot spec=7.6;KCNQ2 pot conf=2.5;Kir2-1 sel=0;KCNQ2 W236L MoA=0
COC(=O)/C=C/c1ccc2c(c1)OCO2,0,0,-,-,
CCOC(=O)Cn1c(=N)n(CCOc2ccc(Br)cc2)c2ccccc21,0,-,36.0%,0,
O=C(Nc1ccnn1C1CCN(Cc2cc3ccccc3[nH]2)CC1)C1CCOC1 (centres undefined),0,5.72,0,0,CHO-K1 Tl ctr=0;KCNQ1 pot spec=1.5;KCNQ2 pot conf=42.2;Kir2-1 sel=0;KCNQ2 W236L MoA=0
Cc1ccc(NC2=C(NC(=O)c3ccccc3)C(=O)c3ccccc3C2=O)cc1Cl,0,-,-,-,
SMILES,KCNQ2 block,KCNQ2 pot,Kir21 confirm,HEK293 ctr,others
COCCCN1C(=O)C(=O)/C(=C(/O)c2ccc3c(c2)OCCO3)C1c1ccc(C(=O)OC)cc1 (centres undefined),0,-,-,-,
COc1ccc(-c2csc(NC(=S)NC(=O)c3cccs3)n2)cc1OC,0,0,-,-,
CCN(C(=O)CSc1ncnc2sc(C)c(C)c12)C1CCS(=O)(=O)C1 (centres undefined),0,-,-,-,
Cc1ccc(Nc2nc(CSc3nnnn3-c3ccccc3)cs2)cc1,0,-,-,-,
COc1cc(CNc2ccc(NC(C)=O)cc2)ccc1OCc1ccccc1C,0,5.53,0,0,CHO-K1 Tl ctr=0;KCNQ1 pot spec=0;KCNQ2 pot conf=0;Kir2-1 sel=0
O=C(Nc1cccc(-c2cccc(Cl)c2)c1)C1CCN(Cc2ccc(CO)o2)CC1,0,-,63%,0,
